# Where “and” joins values, the source holds several entries; their conditions need not be identical. Equal values may be shown once. The whole screen tested about 290,000 compounds, of which about 890 (0.31%) were called active. No stated cut-off is given here; in the data, active means inhibition mostly above about 52% (no sharp cut-off); inactive means mostly below about 76%. The full list was thinned out, with actives kept by preference. A structure can be active in one record and inactive in another.
# Assay: cell-free HIV fusion peptide-binding blockers – biochemical, uHTS, fluorescence dequenching, primary screen (AID 1986)
# Conditions: 30 min, at 20 µM, stronger effect = higher value
row,SMILES,inhibition
1,CCOC(=O)c1c(S(=O)(=O)Nc2ccccn2)c(C)n(C)c1C,2.8% (inactive)
2,O=C(CN1C(=O)/C(=C\c2ccco2)SC1=S)Nc1ccc(O)cc1C(=O)O,75.1% (active)
3,Cc1cccc(Cn2c(=O)c3c(nc4n3CCN4Cc3ccco3)n(C)c2=O)c1,-3% (inactive)
4,Oc1ccc(Br)cc1Cn1nnc2ccccc21,-0.3% (inactive)
5,COc1cccc(/C=c2\s/c(=C/C(=O)c3ccc(C)cc3)[nH]c2=O)c1OC,4.7% (inactive)
6,N#CC(C#N)=Cc1ccc(OCC(=O)N2CCOCC2)cc1,0.6% (inactive)
7,Cc1ccc(-c2nn(-c3ccccc3)cc2/C=C2\SC(=S)N(CCCCCC(=O)O)C2=O)o1,82% (active)
8,CS(=O)(=O)Oc1ccc2c(c1)O/C(=C\C=C\c1ccccc1)C2=O,3.8% (inactive)
9,O=c1oc2c(O)c(O)cc3c(=O)oc4c(O)c(O)cc1c4c23,54.2% (active)
10,Cc1cc(C)n2nc(C(F)(F)F)c(-c3ccccc3)c2n1,0.5% (inactive)
11,CCN(CC)C(=O)Cn1c(=O)n(C)c2ccccc21,-1.6% (inactive)
12,O=C1NC(=Nc2ccc(O)cc2)S/C1=C/c1ccco1,17.3% (inactive)
13,CC(NC(=O)c1ccc2c(c1)OCO2)c1ccccc1 (stereo not drawn),0.3% (inactive)
14,O=C(NC(=S)Nc1ccc2oc(=O)ccc2c1)c1ccccc1F,-0.2% (inactive)
15,CNC(=S)N1CCN(S(=O)(=O)c2ccc3ccccc3c2)CC1,-0.9% (inactive)
16,CCOC(=O)c1nc(S(C)(=O)=O)ncc1N1CCOCC1,-2.9% (inactive)
17,Cc1c2cc(O)c(=O)cc-2oc2cc(O)c(O)cc12,150% (inactive) and 61.1% (active)
18,CN(C(=O)COC(=O)CNC(=O)c1ccccc1Cl)c1ccccc1,-0.3% (inactive)
19,CCOc1cc(CNCCCN2CCOCC2)cc(Br)c1OCc1ccccc1Cl,0.9% (inactive)
20,CC1=C(C(=O)Nc2ccccn2)C(c2ccccc2)n2ncnc2N1 (stereo not drawn),-2.7% (inactive)
21,CCc1ccc2[nH]c3nc(SCc4nnc(-c5ccc(C)cc5)o4)nnc3c2c1,1.4% (inactive)
22,O=C(O)CN1C(=O)/C(=C\C(Br)=C\c2ccccc2)SC1=S,62.6% (active)
23,COc1ccc(CC(=O)Nc2c(C(=O)N3CCN(c4ncccn4)CC3)oc3ccccc23)cc1,-0.6% (inactive)
24,O=C(Nc1ccncc1)Nc1ccc(F)c(Cl)c1,0.5% (inactive)

row,SMILES,inhibition
1,CCOc1cc(/C=C2/C(=O)ON=C2C)ccc1O,33.7% (inactive)
2,CC(C)=C1C(=O)NN(c2ccc(F)c(Cl)c2)C1=O,32.6% (inactive)
3,COC(=O)c1cc(OC)c(OC)cc1NC(=O)c1csc(C)c1,-1.1% (inactive)
4,O=c1cc(O)c2sc(Nc3ccc(F)cc3)nc2[nH]1,23.5% (inactive)
5,COc1cc(C(C)=O)ccc1COc1ccc(C(=O)O)cc1OC,2.1% (inactive)
6,CN(C)c1cccc2c(/C=N/O)ccc(N(C)C)c12,-1.6% (inactive)
7,COc1ccc(N=C2NC(=O)/C(=C\c3ccco3)S2)cc1,42% (inactive)
8,Cc1ccc(CN(C(=O)c2ccccc2[N+](=O)[O-])C2CCS(=O)(=O)C2)o1 (stereo not drawn),0.4% (inactive)
9,COc1ccc(C2CC(c3c(-c4ccccc4)c4cc(Cl)ccc4[nH]c3=O)=NN2C(=O)CCC(=O)O)cc1 (stereo not drawn),15.1% (inactive)
10,CN(/C=C/C(=C/C=[N+](C)c1ccccc1)OCCCS(=O)(=O)[O-])c1ccccc1,71.6% (active)
11,COCCN1C(=O)/C(=C/c2ccc(Oc3ccc([N+](=O)[O-])cn3)c(OC)c2)SC1=Nc1ccccc1,0.3% (inactive)
12,O=[N+]([O-])c1cccc(S(=O)(=O)c2ccc(N3CCCCC3)c([N+](=O)[O-])c2)c1,2.4% (inactive)
13,O=C1NC(=S)S/C1=C\c1ccc(SCc2ccco2)o1,53.5% (active)
14,Cc1ccccc1C(=O)Nc1ccc(S(=O)(=O)Nc2onc(C)c2C)cc1,0.8% (inactive)
15,COc1cc(/C=C(\C#N)c2nc3ccccc3[nH]2)cc(Br)c1OCc1ccccc1,6.5% (inactive)
16,O=C(COC(=O)c1cc[n+]([O-])cc1)Nc1ccc(SC(F)F)cc1,2.4% (inactive)
17,CCOC(=O)c1c(-c2ccccc2)csc1NC(=O)/C(C#N)=C/c1ccc(OC)c(OC)c1,24.6% (inactive)
18,CC1=C(C(=O)NC2CCCc3c2cnn3-c2cccc(C)c2C)OCCO1 (stereo not drawn),-0.2% (inactive)
19,CC(=O)NN1C(=O)c2ccccc2NC1c1ccc(N(C)C)cc1 (stereo not drawn),-0.9% (inactive)
20,CCCCC(=O)Nc1cccn2ncnc12,0.2% (inactive)
21,CCO/C(C)=C1/SC(=S)NC1=O,-1% (inactive)
22,CCCN1C(=O)/C(=C/c2c(N3CCNC(=O)C3CC(=O)OC)nc3c(C)cccn3c2=O)SC1=S (stereo not drawn),148% (inactive)
23,N#C/C(=C/c1ccc(N2CCOCC2)o1)C(=O)Nc1ccccc1,147% (inactive)
24,O=C1/C(=C/C=C/c2ccco2)SC(=S)N1c1ccc(O)cc1,55.7% (active)

# — PubChem BioAssay AID1986 (Sanford-Burnham Center for Chemical Genomics, 2009)
